TMEM16A act = mouse TMEM16A channel activation, primary screen. HEK293 TMEM16A/YFP-H148Q/I152L, iodide quench fluorescence; stronger effect = lower value. 0.3% of 340,000 active. B-score at 10 µM. Q8BHY3;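 active = fluorescence-ratio B-score plate-corrected deviation score at least 3 library SD below zero, with starting fluorescence score within 5 deviations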;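 note: channel opened by trigger with iodide after compound preincubation; score built on the fluorescence ratio of max minus min over baseline; more negative score means more quench and so TMEM16A activation or potentiation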
PP5 inh = PP5 (human) phosphatase inhibition; purified PP5c, OMFP substrate fluorescence; inhibition, % at 6.7 µM; 0.18% of 320,000 active;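 active = inhibition above the campaign's mean inhibition across all tested compounds plus 3 SD, cut at about 9.5% in these data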;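 note: 0% = DMSO only and 100% = 100 µM cantharidin control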
TMEM16A inh = mouse TMEM16A channel inhibition, primary screen; Q8BHY3; HEK293 TMEM16A/YFP iodide influx fluorescence, ionomycin; normalized B-score (activity score, 25-100; higher = stronger inhibition) at 10 µM; 1.2% of 310,000 active; AID 588511;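 active = ratio plate-corrected score three or more library SD toward inhibition, starting fluorescence score within five deviations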;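 note: score derived from kinetic fluorescence span divided by baseline fluorescence per well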
DNA FID counter = counter-screen for HCV NS3 helicase inhibitors: DNA intercalator displacement; DNA fluorescent intercalator displacement, fluorescence; inhibition, % at 7.9 µM; 0.17% of 290,000 active; AID 1845; in the data active = inhibition above about 37%;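 note: 0% = vehicle and 100% = reference compound; higher means more ethidium bromide displaced from hairpin DNA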
PREPL inhibitor = inhibitors of human prolyl oligopeptidase-like enzyme PREPL; inhibition, % at 5.96 µM; recombinant PREPL, fluorescence polarization activity-based probe; 0.68% of 320,000 active; Q4J6C6; AID 2751; in the data active = inhibition above about 43%;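 note: 0% = enzyme with DMSO and 100% = wells lacking enzyme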
Target sequence (Q4J6C6 whole entry, looked up): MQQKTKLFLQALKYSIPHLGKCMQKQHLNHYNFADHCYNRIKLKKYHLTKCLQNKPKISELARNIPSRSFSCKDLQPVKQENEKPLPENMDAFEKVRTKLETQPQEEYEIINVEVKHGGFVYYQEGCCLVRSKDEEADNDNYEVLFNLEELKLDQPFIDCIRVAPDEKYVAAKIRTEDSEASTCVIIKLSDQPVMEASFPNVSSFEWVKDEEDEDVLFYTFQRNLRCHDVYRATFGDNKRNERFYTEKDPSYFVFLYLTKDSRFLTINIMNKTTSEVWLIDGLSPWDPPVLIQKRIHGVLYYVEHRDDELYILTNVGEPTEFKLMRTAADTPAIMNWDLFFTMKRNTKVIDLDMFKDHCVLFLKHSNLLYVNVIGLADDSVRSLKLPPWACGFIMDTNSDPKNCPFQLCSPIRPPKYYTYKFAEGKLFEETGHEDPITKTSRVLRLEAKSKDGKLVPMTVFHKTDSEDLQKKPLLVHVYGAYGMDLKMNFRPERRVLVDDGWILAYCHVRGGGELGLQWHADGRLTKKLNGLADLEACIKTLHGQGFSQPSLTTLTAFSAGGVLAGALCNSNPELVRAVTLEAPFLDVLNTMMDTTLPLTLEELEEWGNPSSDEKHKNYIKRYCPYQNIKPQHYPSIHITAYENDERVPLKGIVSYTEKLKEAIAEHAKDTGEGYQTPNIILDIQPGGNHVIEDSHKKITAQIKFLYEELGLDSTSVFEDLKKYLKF
PP1 inh = counter-screen for PP5 inhibitors: inhibitors of human PP1-alpha; P62136; purified PP1alpha, OMFP fluorescence; inhibition, % at 6.7 µM; 0.9% of 320,000 active; AID 2235;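 active = inhibition above the mean inhibition of all tested compounds plus 3 SD, computed separately for each screening campaign, cut at about 15% in these data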
TMEM16A reconf = TMEM16A (mouse) chloride channel inhibition, re-confirmation; shares compounds with TMEM16A inh; HEK293 TMEM16A/YFP-H148Q, iodide quench fluorescence; ionomycin added to raise cell calcium; inhibition, % at 10 µM; 39% of 2,300 active;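 active = mean duplicate percent inhibition, scaled so buffer wells are 0 and the reference blocker 100, over three buffer SD above buffer mean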
HEK293 Ca mobil = alters calcium mobilization in TMEM16A HEK293 cells, counter-screen. 2% of 2,300 active. calcium response (% of ionomycin), % at 10 µM. AID 652231. TMEM16A/YFP HEK293, Fluo4 calcium mobilization. shares compounds with TMEM16A inh;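 active = duplicate-averaged calcium signal over 20% of the ionomycin maximum, relative to buffer baseline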;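 note: each well's signal is peak minus trough fluorescence divided by its pre-addition baseline; 0% = buffer wells and 100% = ionomycin wells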
YFP-HEK293 quench = parental YFP-HEK293 iodide quench counter-screen activity; YFP ratio F(max-min)/F0 at 10 µM; shares compounds with TMEM16A inh; 2,300 tested, under 10 active; AID 652233; ionomycin;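 active = yellow fluorescent protein signal ratio exceeding the buffer control mean by over 5 SD of those controls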;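 note: ratio is mean of duplicate wells from kinetic YFP trace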
ClC-1 rat inh = selectivity of TMEM16A inhibitors: inhibition of rat ClC-1 chloride channel. shares compounds with TMEM16A inh. ratio percent, % at 10 µM. AID 652236. CHO ClC-1-YFP, iodide influx fluorescence quench; iodide control reads 0, buffer control 100. 2,300 tested, under 10 active;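 active = duplicate-mean ratio percent above the mean of iodide-only control wells, which defines zero, plus 5 of their SD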;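 note: higher percent means stronger block of ClC-1 iodide influx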
Numbers without * were called inactive; i = inactive; · = not tested or not shown. The list is not random: actives were taken first. Their share in the collection is about 2.7%.

SMILES	TMEM16A act	PP5 inh	TMEM16A inh	DNA FID counter	PREPL inhibitor	PP1 inh	TMEM16A reconf	HEK293 Ca mobil	YFP-HEK293 quench	ClC-1 rat inh
CCCOc1ccc(-c2nc[nH]c2[N+](=O)[O-])cc1	i	-1	i	-2	1	-6	·	·	·	·
FC(F)Oc1ccc(-c2csc(=Nc3cccnc3)n2CC2CCCO2)cc1 (stereo not drawn)	i	0	i	-23	20	-2	·	·	·	·
Cc1ccc(S(=O)(=O)N(Cc2ccccc2)Cc2ccco2)cc1	i	4	100*	-10	0	5	28%*	i	-1	-8
OCc1nc2ccccc2n1CCOc1ccccc1	i	5	i	·	6	3	·	·	·	·
CCCc1cc(Nc2cccc(OC)c2)n2ncnc2n1	i	3	100*	-12	19	-4	i	i	-1	-7
COc1ccccc1-c1noc(CCC(=O)Nc2cccc(C(F)(F)F)c2)n1	i	2	100*	-11	-58	5	i	i	-1.3	-2
Cc1cccc[n+]1CC(=O)/C=C1\N(C)c2ccccc2C1(C)C	i	4	i	-1	-33	5	·	·	·	·
CCCCOc1ncnc2c1[nH]c1ccc(OCC)cc12	i	4	i	-1	5	-4	·	·	·	·
N#CC1=C(N)NC(SCC(=O)c2ccc(Cl)cc2)=C(C#N)C12CCCC2	i	3	100*	-1	34	8	i	i	-1.1	-6
COc1cc(-c2noc(C3CCCN(C(=O)c4c(F)cccc4F)C3)n2)cc(OC)c1OC (stereo not drawn)	i	4	i	-29	-2	1	·	·	·	·
CCOC(=O)c1csc(NC(=O)C2=COCCO2)n1	i	3	i	-5	-2	2	·	·	·	·
O=C(C1CCN(S(=O)(=O)c2cnc[nH]2)CC1)N1CCN(c2ncccn2)CC1	i	3	100*	3	6	-8	i	i	-1.1	-31
O=C(NC1CCCCC1)C1CCCN1S(=O)(=O)c1cccc2nsnc12 (stereo not drawn)	i	4	100*	-2	7	2	i	i	-1.1	-6
C/C=C1\COC(C(=O)NCc2cccc(OC)c2OC)(C(F)(F)F)C=C1C=C1CCCCC1 (stereo not drawn)	i	7	25*	·	1	5	i	i	-1	-14
O=S(=O)(Nc1nc2ccccc2nc1N1CCc2ccccc2C1)c1ccc(Cl)cc1	i	-1	25*	-10	-2	0	50%*	i	-0.79	-16
CC1CCN(Cc2nc(-c3ccccc3)no2)CC1	i	4	i	-2	16	-4	·	·	·	·
CN1/C(=C\C(=O)COC(=O)c2ccc(O)c(O)c2)C(C)(C)c2ccccc21	·	0	100*	-17	-42	-3	70%*	i	-0.72	-19
CN(C)c1ncc(S(=O)(=O)c2ccccc2)c(-c2ccc(Cl)cc2Cl)n1	i	1	i	-24	-4	2	·	·	·	·
Cc1cc(NC(=O)c2ccc(Cl)cc2)c(C)cc1O	i	0	i	-1	2	-3	·	·	·	·
O=C(CCC1CCCN(C(=O)c2cc3ccccc3o2)C1)NCc1ccc(F)c(F)c1 (stereo not drawn)	i	-1	i	-37	-35	0	·	·	·	·
O=[N+]([O-])c1cc(Cl)c2cccnc2c1O	i	1	i	-6	19	6	·	·	·	·
CN(C)S(=O)(=O)c1cccc(N=C2SCCN2Cc2ccccc2)c1	i	3	100*	-25	-24	-2	36%*	i	-0.87	-8
O=C(Nc1ccccc1)N1CCN(Cc2ccc3c(c2)OCO3)CC1	i	2	100*	-2	-5	-6	i	i	-1.2	2
O=C(Nc1ccccc1C(F)(F)F)NC1(C(=O)N2CCOCC2)CCCCC1	i	·	·	·	·	·	·	·	·	·
CC(C)(C)NS(=O)(=O)c1ccc(NC(=O)CS(=O)(=O)Cc2ccccc2)cc1	i	3	i	-26	8	1	·	·	·	·
SMILES	TMEM16A act	PP5 inh	TMEM16A inh	DNA FID counter	PREPL inhibitor	PP1 inh	TMEM16A reconf	HEK293 Ca mobil	YFP-HEK293 quench	ClC-1 rat inh
Nc1nc(SCc2ccc(Br)cc2)c2ncn(C3OC(CO)C(O)C3O)c2n1 (stereo not drawn)	i	·	·	·	·	·	·	·	·	·
COc1cc(OC)cc(-c2ncc3ccccn23)c1	i	4	100*	6	-12	2	i	i	-1	-8
CCC(C(=O)OCC(=O)Nc1ccc(Cl)c(S(=O)(=O)N(C)C)c1)c1ccccc1 (stereo not drawn)	i	6	25*	-23	-4	2	20%*	i	-1.2	-6
CC(C)[C@H](NC(=O)c1cccc(S(=O)(=O)N2CCOCC2)c1)C(=O)Nc1nc2ccccc2s1	i	-1	i	-31	2	-1	·	·	·	·
CCOC(=O)[C@H]1[C@H]2COc3cc(OC)ccc3[C@@H]2N2C(=O)[C@@H](CO)NC(=O)[C@@]12C	·	·	·	·	3	·	·	·	·	·
Cn1ccc(CC(=O)N2CCC(N3CCC(C(=O)N4CCCC4)CC3)CC2)c1	i	-1	i	-10	-7	-3	·	·	·	·
COc1ccc(OCCC(=O)OCC(=O)NC(=O)NC(C)(C)C)cc1	i	2	i	-13	9	0	i	i	-1.2	-12
CCCc1ccc(OCc2ccc(C(=O)N3CCCC3)o2)cc1	i	2	100*	-34	15	-2	62%*	i	-0.99	-19
Cn1nc(C(=O)OCC(=O)Nc2ccc(SC(F)F)cc2)c2ccccc2c1=O	i	·	·	·	7	·	·	·	·	·
O=C(c1ccc(F)cc1)N1CCC(c2ccccc2)C1 (stereo not drawn)	i	2	i	-7	12	-5	i	i	-0.82	-17
CC(C)Cc1ccc(C(C)C(=O)Nc2cccnc2)cc1 (stereo not drawn)	i	-4	25*	-12	-9	11	52%*	i	-1.1	-12
O=C1CC(C(=O)Nc2ccccc2)N=C(N2CCCCC2)N1 (stereo not drawn)	i	1	i	-3	-1	-1	i	i	-1.1	-5
COc1ccc(CCC(=O)OCC(=O)N2CCN(S(=O)(=O)c3ccc(C)cc3C)CC2)cc1	i	1	·	·	10	-3	·	·	·	·
CCN(c1cccc(C(F)(F)F)c1)S(=O)(=O)c1ccc2c(c1)CCN2C(C)=O	·	1	25*	-18	0	0	18%*	i	-0.86	-6
COc1ccccc1-c1nnc(SC/C(O)=C(\C#N)c2nc3ccccc3[nH]2)n1C1CCCCC1	i	4	i	-33	-11	7	·	·	·	·
